About 1,700 (3.3%) of roughly 52,000 compounds were called active. Rule as the data show it: active = survival mostly below about 52% (no sharp cut-off); inactive = mostly above about 56%. Many of the other results were omitted from the sample, so actives are more common in it than they were.

The assay relates to Wild type. In words: growth inhibition of S. aureus wild type versus tarO mutant, primary screen, teichoic acid synthesis inhibitors, RN4220, OD600 (AID 463173). The settings on record: S. aureus RN4220 wild type/DeltatarO growth, OD600, 18 h, hits give low values, screened at 18.75 µg/mL (by protocol).
In the case of `COc1ccccc1-c1nc(S(=O)(=O)c2ccc(Cl)cc2)c(N2CCCCCC2)o1`, the survival is 70% (inactive). For `O=C(CSc1nc2ccccc2nc1Cc1ccc(Cl)cc1)NCCc1ccccc1`, the survival was 69% (inactive). `Cc1ccc(C(=O)Nc2c(C)nc3ccccn3c2=O)cc1`: the survival was 88% (inactive). `Cc1cn2c(=O)cc(COC(=O)c3ccc(NC(=O)c4ccc(C(C)(C)C)cc4)cc3)nc2s1`: the survival was -3% (active).

As for `CC1CCN(C(=O)c2cc3n(n2)C(C(F)(F)F)CC(c2ccccc2)N3)C(C)C1` (stereo not drawn), the survival is 123% (inactive). Turning to `Cc1ccccc1-c1nc(CS(=O)CC(=O)NCCc2ccc(Cl)cc2)c(C)o1` (stereo not drawn), the survival was 128% (inactive). In the case of `CCN1CCN(C(c2ccccc2F)c2c(O)cc(C)n(CCOC)c2=O)CC1` (stereo not drawn), the survival is 45% (inactive). For `Cc1nc2c(-c3ccccc3)c(C)[nH]n2c(=O)c1Cc1ccc(C(C)C)cc1`, the survival is -5% (active). With `CC1(C)CC(NC(=O)NCc2ccc3c(c2)OCO3)CC(C)(CNC(=O)NCc2ccc3c(c2)OCO3)C1` (stereo not drawn), the survival was 117% (inactive). Regarding `Cc1cc(C)c2nc(N(Cc3cccnc3)C(=O)c3ccc(S(=O)(=O)N(C)C)cc3)sc2c1`, the survival was 57% (inactive). With `COc1ccc(-c2nc3scc(CCNS(=O)(=O)c4c(C)noc4C)n3n2)cc1OC`, the survival is 123% (inactive). In the case of `COc1cc(Cl)c(C)cc1NC(=O)c1cnn(-c2ccc(C)cc2)c1-n1cccc1`, the survival is 65% (inactive). Regarding `COc1c(Cl)cc(Cl)cc1C(=O)Nc1cccc(-c2nc3ccccc3o2)c1C`, the survival was 125% (inactive). Then `Cc1ccccc1NC(=O)c1c(NC(=O)Cc2ccccc2)sc2c1CCC2`, with 48% (inactive); and `Cc1ccc(-c2cn3c(n2)sc2cc(C(=O)NCCC4=CCCCC4)ccc23)c(C)c1`, with 100% (inactive); and `CCOc1ccc(NC(=O)Cn2c(=O)n(Cc3ccccc3)c(=O)c3sc4ccccc4c32)cc1`, with 78% (inactive).

On to `COc1cc(OC)cc(-c2nc(-c3cccc(C)c3)no2)c1`, for which the survival is -15% (active). On to `Cc1ccc(C(=O)COC(=O)CCC(=O)Nc2ccc(Oc3ccccc3)cc2)cc1`, for which the survival is 90% (inactive). The value for `CCCCNC(=O)c1cccc(-n2c(C)nc3cccnc32)c1` was 73% (inactive); that for `O=C(CSc1nc(-c2ccc(F)cc2)cc(C(F)(F)F)n1)NCCc1ccccc1` was 89% (inactive). Take `COCCn1c(C)nnc1SCC1CCCO1` (stereo not drawn): the survival is 127% (inactive). Then `Cc1cc(C(=O)Nc2cccc(C(F)(F)F)c2)c2c(C)nn(-c3cccc(F)c3)c2n1`, with -1% (active); and `CCc1ccc2oc(C(=O)NCCc3ccc(OC)c(OC)c3)cc(=O)c2c1`, with 83% (inactive); and `COc1ccc(-n2cc(C(=O)Oc3cc(C)cc(C)c3)c3ccccc3c2=O)cc1`, with 153% (inactive). In the case of `Cc1ccc(NC(=O)c2cnn3c(C(F)F)cc(-c4ccccc4)nc23)cc1F`, the survival was 86% (inactive). Then `COc1ccc(CC(=O)Nc2ccc(-c3nc4ccccc4s3)c(C)c2)cc1`, with 69% (inactive).

With `CCc1nn2c(=O)c(S(=O)(=O)Nc3ccc(C)cc3C)c(C)nc2s1`, the survival was 75% (inactive). Consider `O=C(CSc1nc2c([nH]c3ccccc32)c(=O)n1-c1ccccc1)Nc1ccc2c(c1)OCCO2`, for which the survival was 87% (inactive). Take `COc1ccc(-c2nnc3n2N(C(C)=O)C(c2ccc(Cl)c(Cl)c2)=C(C(C)=O)S3)cc1`: the survival is -3% (active). With `Cc1ccc(CNC(=O)CSc2nc3n[nH]c(C)c3c(=N)n2-c2ccccc2Cl)cc1`, the survival was 83% (inactive).

As for `CCn1c(SCCN2CCCC2)nnc1C1CCCN(C(=O)c2ccc3c(c2)OCO3)C1` (stereo not drawn), the survival was 114% (inactive). In the case of `CCCN(C(=O)CCn1cnc2onc(-c3ccc(F)cc3)c2c1=O)c1ccccc1C`, the survival is 72% (inactive). The value for `O=C(CSc1n[nH]c(-c2ccccc2)n1)N1CCN(c2ccc(F)cc2)CC1` was 65% (inactive); that for `CCOC(=O)N1CCC(NC(=O)c2c(C)nn(-c3cccc(C)c3)c2-n2cccc2)CC1` was 85% (inactive). `O=C(NCCCN1CCN(c2ccc(F)cc2)CC1)c1cc2c(s1)-c1ccccc1OC2`: the survival was 62% (inactive). For the molecule `COC(=O)c1sccc1S(=O)(=O)N(CC(=O)Nc1cc(C)ccc1C)c1ccc(C)c(C)c1`, the survival was 78% (inactive). Turning to `CC(C)CCSc1nnc2n(-c3ccccc3)c(=O)c3c4c(sc3n12)CC(C)CC4` (stereo not drawn), the survival is 76% (inactive). The value for `Cc1ccc(CNC(=O)C2CCN(c3ncnc4c3nc3n4CCCCC3)CC2)cc1` was 85% (inactive); that for `CCOc1ccc(NC(=O)N(Cc2c[nH]c3ccccc23)C2CCCCCC2)cc1` was 83% (inactive). The value for `Cc1cccc(-n2c(=O)c3c4c(sc3n3cnnc23)CCCC4)c1` was 72% (inactive).

Take `CCOC(=O)c1c(NC(=O)c2ccccc2OCC)sc2c1CCC(CC)C2` (stereo not drawn): the survival was -1% (active). With `CCc1nnc(SCc2ccc(F)cc2Cl)c2cc3sc(C)cc3n12`, the survival is 96% (inactive). Regarding `Cc1cccc(OCC(=O)Nc2ccc(Cl)c(-c3nc4ncccc4o3)c2)c1C`, the survival is 38% (inactive). The value for `Oc1ccc(NCc2ccc(OCc3ccccc3)cc2)cc1` was 87% (inactive); that for `O=C(CSc1nnc(-c2ccccc2Br)n1-c1ccccc1)c1ccc(F)cc1` was 4% (active). In the case of `COc1ccc2c(C)cc(SCC(=O)Nc3nsc(-c4ccccc4C)n3)nc2c1`, the survival was 1% (active). Regarding `Oc1ccc(Nc2nc(-c3ccc(Cl)cc3)nc3ccccc23)cc1`, the survival was 3% (active). Regarding `COc1cc(OC)cc(C(=O)Nc2ccccc2-c2nc3ccccc3s2)c1`, the survival is 41% (inactive). Then `Cc1ccc(CNC(=O)c2ccccc2NC(=O)c2nsc3ccccc23)cc1`, with 75% (inactive); and `Nc1cccc2c1C(=O)N(CC(=O)O)C2=O`, with 104% (inactive). Turning to `CC(C)CCOc1ccc(C(=O)Nc2sc3c(c2C#N)CCCCC3)cc1`, the survival was 135% (inactive).

With `O=c1cc(-c2ccc(F)cc2)nc(SCc2nc(-c3ccc(Cl)cc3)no2)[nH]1`, the survival was 88% (inactive). Turning to `Cc1ccc(Cn2c(=O)n(CCc3ccccc3)c(=O)c3c(C)c(C)sc32)cc1`, the survival was 22% (active). As for `O=C(NCCCN1CCN(c2ccccc2)CC1)c1cc2c(s1)-c1ccccc1OC2`, the survival was 69% (inactive). As for `CC1CCN(C(=O)C(C)Sc2nc(-c3ccccc3)cc(C(F)(F)F)n2)CC1` (stereo not drawn), the survival was -7% (active). For the molecule `CC1CCN(c2ncnc3c2c(-c2ccccc2)cn3-c2ccc(Br)cc2)CC1`, the survival is 72% (inactive).

Turning to `Cc1ccc(CNS(=O)(=O)c2cc(Br)cc3c2N(C(=O)C2CC2)CC3)cc1`, the survival was 66% (inactive).

Take `CC(C)(C)OC(=O)N1CCC(c2c(C(=O)NCCc3ccccc3)cnn2-c2ccc(F)cc2)CC1`: the survival is 78% (inactive). With `COC(=O)c1c(NC(=O)c2ccc(OC)cc2OC)sc2c1CCCCC2`, the survival is 56% (inactive). For `O=C(Nc1ccc2nc3n(c(=O)c2c1)CCCCC3)C(=O)Nc1ccccc1F`, the survival was 69% (inactive). In the case of `CN(C(=O)c1cc2c(Cl)nc3ccccc3c2s1)c1cccc(C(F)(F)F)c1`, the survival is 80% (inactive). Then `COc1ccc(-n2ccnc(NCc3ccc(Cl)cc3)c2=O)cc1`, with 0% (active).

For the molecule `O=C(Nc1cccc2cccnc12)c1cccc2ccccc12`, the survival is 1% (active).

(Values after PubChem BioAssay AID463173 (ICCB-Longwood Screening Facility, Harvard Medical School, 2010).)
